# Assay results as given in PubChem BioAssay AID463173 (ICCB-Longwood Screening Facility, Harvard Medical School, 2010).
# In all, about 52,000 compounds went through this assay and about 4,300 (8.3%) were called active. For the sample, actives were picked, then their nearest neighbours and some compounds at random. Values without a mark were called inactive. No stated cut-off is given here; in the data, active means survival mostly below about 52% (no sharp cut-off); inactive means mostly above about 56%.
# Test system: DeltatarO mutant
# Test: S. aureus survival, RN4220 and DeltatarO strains – OD600, teichoic acid synthesis inhibitors, primary screen (AID 463173)
# Details: S. aureus RN4220 wild type/DeltatarO growth, OD600, 18 h, stronger effect = lower value, screened at 18.75 µg/mL (by protocol)
row,Compound,survival
1,CCC(=O)N(c1nnc(-c2cc(OC)c(OC)c(OC)c2)s1)C1CCCC1,65%
2,COc1ccccc1OC(C)C(=O)Nc1ccc(-c2nc3ccccc3s2)cc1 (stereo not given),64%
3,Cc1cc(C)cc(OC(=O)c2cc(-c3ccc4c(c3)OCCO4)on2)c1,-2% (active)
4,CCc1cccc(C)c1NC(=O)c1cc(S(=O)(=O)N2CCC3(CC2)OCCO3)ccc1F,116%
5,CC(C)C12CN3CC(C(C)C)(CN(C1)C3c1ccc(Cl)cc1)C2=O (stereo not given),39% (active)
6,CCOc1ccc(NC(=O)Cn2cc(S(=O)(=O)c3ccc(C)cc3)c(=O)c3cc(F)ccc32)cc1,74%
7,O=C(NCc1cccc(Cl)c1)c1cc2c(s1)-c1ccccc1OC2,50%
8,COc1ccc(OCCSc2nc3ccccc3n2CC(=O)N2CCOCC2)cc1,51%
9,CCN(Cc1ccccc1)C(=O)c1cc2c(s1)-c1c(C)cccc1OC2,55% (active)
10,Cc1c(Cl)cccc1NC(=O)CCS(=O)(=O)c1cccc2nsnc12,78%
11,Cc1nc2c(C(=O)NCc3ccccc3)c[nH]n2c(=O)c1Cc1ccccc1Cl,49%
12,CCN(c1ccccc1)S(=O)(=O)c1ccc(NC(=O)c2nc(S(C)(=O)=O)ncc2Cl)cc1,-1% (active)
13,Cc1ccc(CN(Cc2ccco2)C(=O)c2ccccc2Br)o1,47%
14,Cc1ccccc1Cn1c(=O)n(CCc2ccccc2)c(=O)c2ccccc21,64%
15,Cc1cccc(C)c1NC(=O)CCCn1c(=O)c2cccn2c2ccccc21,55%
16,COc1ccc(CNC(=O)CCc2c(C)nc3cc(-c4ccc(OC)cc4OC)nn3c2C)cc1,121%
17,CC(=O)Nc1cc(C(=O)NCc2ccc(F)cc2)ccc1Sc1ccc(C)cc1,94%
18,CCOC(=O)c1cnc2c(C)c(Cl)ccc2c1Nc1ccc(C)cc1C,142%
19,Cc1ccccc1NC(=O)Nc1csc2c1CCCC2,29% (active)
20,Cc1ccccc1Cn1c(CN2CCC(C(=O)NCCN(C)C)CC2)cc2ccccc21,112%
21,CCc1ccc(C(=O)c2cn(CC(=O)Nc3ccc4c(c3)OCO4)c3ccc(Cl)cc3c2=O)cc1,72%
22,Cc1cccc(NC(=O)Cn2nc(N3CCN(c4ccccc4)CC3)ccc2=O)c1C,87%
23,COc1ccccc1C1c2c(-c3ccc(Cl)cc3)n[nH]c2C(=O)N1c1ccc(C)cc1 (stereo not given),79%

row,Compound,survival
1,NC(=O)c1c(NC(=O)CS(=O)(=O)c2ccc(Cl)cc2)sc2c1CCCCC2,82%
2,COc1ccc(CCn2c3c(c(=O)[nH]c2=O)C(NC(=O)c2ccc(C(C)(C)C)cc2)(C(F)(F)F)C(=O)N3)cc1OC (stereo not given),91%
3,COc1cccc(CNC(=O)c2cc3c(-c4ccccc4F)nn(C)c3s2)c1,59%
4,COC(=O)c1ccc(Nc2nc(-c3ccc(C)cc3)nc3ccccc23)cc1,9% (active)
5,COc1ccc(CC(=O)NCc2ccc3c(c2)CCN3C(C)=O)cc1,96%
6,CCOc1ccc(C2CC(c3c(O)n(C4CCCCC4)c(=O)[nH]c3=O)=Nc3ccccc3S2)cc1 (stereo not given),47%
7,CCOc1ccc2[nH]c(=O)c(CN(CC3CCCO3)C(=O)N(CC)CC)cc2c1 (stereo not given),98%
8,COc1ccc(C(=O)CSc2nc3cc(C(=O)NC4CCCC4)ccc3c(=O)n2CC2CCCO2)cc1 (stereo not given),95%
9,COc1ccc(CN(Cc2ccco2)c2cnc(S(C)(=O)=O)nc2C(=O)Nc2ccc(C)c(Cl)c2)cc1,47%
10,CCOC(=O)c1c(C)n(-c2ccccc2)c2ccc(OC(=O)c3ccccc3NC(=O)C(C)C)cc12,47% (active)
11,Cc1cc(C)cc(OCc2ccc(C(=O)Nc3ccccc3F)o2)c1,45%
12,Cc1cc(C)cc(-n2c(SCC(=O)N3CCCC3)nc3c([nH]c4ccccc43)c2=O)c1,89%
13,Cn1c(=O)c2c(nc(NCCCCO)n2Cc2ccccc2Cl)n(C)c1=O,63%
14,O=[N+]([O-])c1cc(-c2nc(-c3ccco3)no2)ccc1NCc1ccccc1,47% (active)
15,COc1ccccc1C(=O)NC(=O)Nc1ccc(-n2nc(C(F)(F)F)cc2C(F)(F)F)cc1,59%
16,Cc1ccc(CCNc2nc3ccccc3c3nc(-c4cccnc4)nn23)cc1,66%
17,Cc1cc(F)ccc1S(=O)(=O)NCC(c1ccco1)S(=O)(=O)c1cccs1 (stereo not given),118%
18,O=C(NCc1ccccc1)C(=O)NCC(c1cccnc1)N1CCN(c2ccccc2)CC1 (stereo not given),45% (active)
19,CCCCN1C(=O)c2[nH]nc(-c3ccccc3O)c2C1c1cc(Br)c(O)c(OC)c1 (stereo not given),2% (active)
20,CCOc1ccccc1NC(=O)Cn1nc2c3cc(F)ccc3n(Cc3cccc(C)c3)cc-2c1=O,72%
21,CCNC(=O)c1cnc2c(-c3ccccc3)c(C)nn2c1C,8% (active)
22,COc1ccc(-c2cc(C(=O)OCC(=O)c3cccc(OC)c3)c3cccc(Cl)c3n2)cc1,74%
